This note sets out measurements from PubChem BioAssay AID1578 (Sanford-Burnham Center for Chemical Genomics, 2009).

About 3,000 (1%) of roughly 290,000 compounds were called active. The entries come from a sample that favours actives as a whole. Values without a mark were called inactive. Cut-off read from the data, not from the text of the source: active = inhibition mostly above about 36% (no sharp cut-off); inactive = mostly below about 34%.

This assay in a line: inhibition of NOD1-driven NF-kB reporter – cell-based, luminescence, uHTS, primary screen (AID 1578).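 Note: HEK-293T reporter cells stimulated with the NOD1 agonist gamma-tri-DAP.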 The conditions noted are these: NOD1-driven NF-kB luciferase reporter cells, at 4 µM, active compounds read high.
`O=C(c1cc(COc2ccc3ncccc3c2)on1)N1CCC(O)CC1`: the inhibition was 0.3%.
Next, `N#C/C(=C(/O)COC(=O)c1ccc(C#N)cc1)c1nc2ccccc2s1`: -35.4%.
For `COc1cc(Br)cc(/C=C/c2ccc3cccc(O)c3n2)c1OC`, the inhibition is 23%.
Next, `CC(=O)Oc1c(I)cc(I)cc1C(=O)Nc1ccc(Cl)cc1`: 85.8% (active); `CCOc1ccc(C(=O)OCc2nnc(-c3cccs3)o2)cc1OC`: -3.4%.
Take `O=C(NCc1ccccc1)C1COc2ccccc2O1` (stereo not drawn): the inhibition was -48.6%.
Next, `CCSc1nc2ccc(OC)cc2cc1C#N`: -45.3%.
For the molecule `COCC(=O)OCn1nnc2ccccc2c1=O`, the inhibition is 3.6%.
For `CC(=O)c1c(C)nc(-c2ccccc2)nc1NC(=O)C(C)C`, the inhibition was -18%.
For `C#CC(=O)N(c1cccc(OC)c1)C(C(=O)NC1CCCC1)c1cccs1` (stereo not drawn) the value was 22.1%.
On to `Cc1ccc2c(c1)CCCN2C(=O)Nc1ccc2c(c1)OCO2`, for which the inhibition was -2.3%.
For `O=C1/C(=C/c2ccc([N+](=O)[O-])cc2)C=C(c2ccccc2)N1c1ccc(O)cc1` the value was 28.6%; for `CCOc1ccc(NC(=O)Nc2cccc(C(=O)O)c2)cc1`, 97.4% (active).
On to `CC1=NC(C)(C)Cc2ccccc21`, for which the inhibition is 1.3%.
Next, `CCn1c(SC)nnc1-c1nnc(SC)n1CC`: -5.7%.
For `Cc1ccc(S(=O)(=O)/N=C(\CCl)N2CCOCC2)cc1` the value was 72.3% (active); for `COc1ccc2nc(SCC(=O)Nc3nccs3)[nH]c2c1`, -39.1%; for `Cc1cc(C(F)(F)F)c(C#N)c(SCC(=O)Nc2nc3ccccc3s2)n1`, -5.2%.
Next, `O=C(O)c1cccc(Nc2c3ccccc3nc3ccccc23)c1`: -9%; `O=C1CCCN1CCCNC(=S)Nc1ccc(Cl)cc1Cl`: -41.9%.
As to `O=C(N/N=C/c1coc2ccc(Cl)cc2c1=O)c1cc(O)cc(O)c1`, the inhibition is 31.6%.
Next, `COc1cc(CCNC(=O)c2ccccc2NC(=O)C2=C(C)OCCS2)cc(OC)c1OC`: 17.9%; `CC(C)(C)C(=O)NC(NC(=S)Nc1sc2c(c1C#N)CCCC2)C(Cl)(Cl)Cl` (stereo not drawn): 46.4%; `O=C(Cc1ccc(-c2ccccc2)cc1)Nc1ccccc1`: -1.9%.
Next, `Cc1csc(NC(=O)c2cn3ccccc3n2)n1`: 53.2% (active); `CCc1ccnc(NS(=O)(=O)c2ccc3c(c2)CCO3)c1`: -5.6%.
Next, `Fc1ccccc1NC(=S)NNc1ncc(C(F)(F)F)cc1Cl`: 12.4%; `O=C(N/N=C/c1ccccn1)c1ccc([N+](=O)[O-])cc1`: 67.9% (active); `CCn1cc(C(=O)O)c(=O)c2cc(F)c(N3CCN(C(=S)NC(=O)c4ccccc4Br)CC3)cc21`: -0.8%.
`CCOC(=O)C1CCN(CC(O)COCc2cccs2)CC1` (stereo not drawn): the inhibition was -28.2%.
`O=C(CSCc1ccccc1)Nc1ccc(F)c(F)c1`: the inhibition was -34.3%.
For `CC(C)Cc1nc2sc3c(NCc4ccco4)ncnc3c2c2c1COC(C)(C)C2` the value was -25.1%; for `Cc1csc(NC(=O)c2ccc(C(=O)Nc3nc(C)cs3)cc2)n1`, 2.7%; for `CC(=O)NCc1cc(-c2ccc(Cl)cc2)no1`, -35.1%.
As for `Cc1noc(NC(=O)c2ccc(Cl)cc2)c1Cl`, the inhibition was -33%.
For `CN(C(=O)COc1ccccc1)c1nnc(C23CC4CC(CC(C4)C2)C3)s1` the value was 104% (active); for `COc1ccccc1CC(=O)NC1CC1`, -10.2%.
For `N#C/C(=C\c1ccc(OCc2ccccc2)cc1)C(=O)Nc1nc2c(s1)CCN(Cc1ccccc1)C2` the value was -24.8%; for `O=C(CCC(=O)Nc1cc(C(F)(F)F)ccc1Cl)N/N=C\c1cc([N+](=O)[O-])ccc1O`, 3%; for `COc1ccc(/C(C)=N/OC/C(O)=C(\C#N)c2nc3ccccc3[nH]2)cc1OC`, 5.6%.
For `O=S(=O)(Nc1nnc(C(F)(F)F)s1)c1ccc(Cl)cc1` the value was -6.4%; for `CCOC(=O)C1CCCN(CCC(=O)Nc2cccc(C)c2)C1` (stereo not drawn), -37.8%; for `COc1ccc(Nc2ncnc3ccc([N+](=O)[O-])cc23)c(OC)c1`, 7%.
For the molecule `CCC(C)(C)NC(=O)CN(C(=O)CNS(=O)(=O)c1ccc(F)cc1)c1ccc2c(c1)OCCO2`, the inhibition was -13%.
Take `CC1(C)CC(N2CCCC2)=CC(=[N+]2CCCCC2)C1`: the inhibition is -30.9%.
Next, `Cc1cccc2c(C(=O)O)c3c(nc12)CCCCC3`: -22.2%; `C/C(Nc1ccccc1)=C(/C#N)C(N)=O`: -14.6%.
As for `CC(C)(C)NC(=O)CSc1nc2[nH]ncc2c(=O)[nH]1`, the inhibition was -22.7%.
For `O=[N+]([O-])c1cc(S(=O)(=O)N2CCCC2)ccc1N/N=C1/CCCc2ccccc21` the value was 13.3%; for `CCOC(=O)/C(=N/Nc1ccccc1)N1CCCc2ccccc21`, 90.5% (active).
`CCOc1cc2c(cc1OC)C(c1cccc([N+](=O)[O-])c1)NCC2` (stereo not drawn): the inhibition is -31.3%.
Consider `CN1C(=O)/C(=C/c2ccc(C(F)(F)F)cc2)Sc2ccc(C(=O)N3CCN(c4ccccn4)CC3)cc21`, for which the inhibition is 17.8%.
Next, `CCC1OC2(C)OC(=N)C1(C#N)C(C#N)(C#N)C2c1ccccc1` (stereo not drawn): -1.7%; `Cc1[nH]nc2c1C(c1cccnc1)N(c1ccc(Br)cc1)C2=O` (stereo not drawn): 43.6% (active).
For `COc1ccc(C(CCN(Cc2ccc(OC)c(OC)c2)C(C)=O)c2ccccc2)cc1` (stereo not drawn) the value was 14.5%; for `COc1ccc(C(=O)/C(C#N)=N/Nc2ccc([N+](=O)[O-])cc2)cc1`, 82.5% (active).
For `CC1CN(C(=O)CCC(=O)NCCCN2C(C)CCCC2C)c2ccccc2O1` (stereo not drawn) the value was 26.4%; for `CCc1ccc(-n2c(SCC(=O)N3CCC(C(=O)O)CC3)nnc2-c2ccncc2)cc1`, -31.9%.
For `COc1cc2ncnc(Nc3ccc4c(c3)OCO4)c2cc1OC`, the inhibition is 16.8%.
With `CC(=O)Nc1nc(-c2ccc3c(c2)OCO3)cs1`, the inhibition was 1.1%.
For `C=CCn1c(=O)c2ccc(C(=O)NCc3ccccc3)cc2n(Cc2cccc(Cl)c2)c1=O` the value was 61.7%.
Next, `Cc1cccc(C)c1NC(=O)COn1nnc2ccc(C(F)(F)F)cc21`: -17.2%; `Cc1cccc(C=Nc2ccc3c4c(cccc24)CC3)c1O`: -17.9%.
